Test in all cases: DAPPL (digital affinity profiling via proximity ligation, sequencing); 10 mM Tris-HCl pH 7.5, 50 mM NaCl, 1 mM DTT, 4% glycerol, room temperature, 30 min; GST-TFs on glutathione beads, 16-mer random dsDNA library, 0.1% formaldehyde crosslink after washing; high values mean tight binding
In one experiment the target is T1, FEV (Homo sapiens, UniProt Q99581 1-238).
T1 sequence: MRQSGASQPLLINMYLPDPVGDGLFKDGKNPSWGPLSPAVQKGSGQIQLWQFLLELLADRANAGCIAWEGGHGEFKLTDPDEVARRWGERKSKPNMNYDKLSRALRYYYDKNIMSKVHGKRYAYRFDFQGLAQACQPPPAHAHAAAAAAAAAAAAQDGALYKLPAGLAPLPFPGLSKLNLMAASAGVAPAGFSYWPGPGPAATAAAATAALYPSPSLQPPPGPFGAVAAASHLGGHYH
Particulars: protein: recombinant; tags: N-terminal GST; dsDNA, one strand shown. The gist of the method:
(§1)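 Binding signal is given per hexamer as its read frequency for a factor divided by its frequency in the tag-only sample. GST-fused human transcription factors were expressed in yeast, captured on glutathione beads, barcoded with DNA and pooled with that sample, then incubated with 200 nmole of a 16-mer random double-stranded DNA library in Tris/NaCl/DTT/glycerol buffer for 30 min at room temperature. The pools were then washed, crosslinked, proximity-ligated, amplified by PCR and sequenced on an Illumina NextSeq500.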

The next experiment concerns the target ETV5 (Homo sapiens, UniProt P41161 1-510). Particulars: protein: recombinant; tags: N-terminal GST; dsDNA, one strand shown. The gist of the method:
as §1

In the next experiment the target is HSF1 (Homo sapiens, UniProt Q00613 1-529). Particulars: protein: recombinant; tags: N-terminal GST; chain copies: 3; dsDNA, one strand shown. Summed up:
as §1

The target of a further experiment is T2, SPIC (Homo sapiens, UniProt Q8N5J4 1-248).
T2 sequence: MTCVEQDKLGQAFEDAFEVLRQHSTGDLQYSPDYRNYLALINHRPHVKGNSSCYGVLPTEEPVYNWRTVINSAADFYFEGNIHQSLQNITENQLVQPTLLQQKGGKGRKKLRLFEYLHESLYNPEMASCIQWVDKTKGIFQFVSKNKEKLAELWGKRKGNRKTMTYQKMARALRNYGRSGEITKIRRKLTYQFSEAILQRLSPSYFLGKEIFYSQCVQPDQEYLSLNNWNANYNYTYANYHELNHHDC
Particulars: protein: recombinant; tags: N-terminal GST; dsDNA, one strand shown. The gist of the method: as §1

Another experiment concerns the target ELF4 (Homo sapiens, UniProt Q99607 1-663). To be noted: protein: recombinant; tags: N-terminal GST; dsDNA, one strand shown. The gist of the method: as §1
In another experiment the target is T3, ELK4 (Homo sapiens, UniProt P28324-2 1-405).
T3 sequence: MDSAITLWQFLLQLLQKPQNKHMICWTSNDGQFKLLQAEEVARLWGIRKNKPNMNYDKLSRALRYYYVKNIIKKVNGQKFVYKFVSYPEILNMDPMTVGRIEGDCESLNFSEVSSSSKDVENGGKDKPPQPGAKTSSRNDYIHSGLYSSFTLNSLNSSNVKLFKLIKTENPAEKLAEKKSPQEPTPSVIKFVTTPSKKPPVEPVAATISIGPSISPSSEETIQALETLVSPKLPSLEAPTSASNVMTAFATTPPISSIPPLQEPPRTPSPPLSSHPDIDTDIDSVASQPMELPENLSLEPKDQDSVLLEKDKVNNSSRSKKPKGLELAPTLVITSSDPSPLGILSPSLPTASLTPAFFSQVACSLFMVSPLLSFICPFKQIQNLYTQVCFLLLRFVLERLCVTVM
Particulars: protein: recombinant; tags: N-terminal GST; dsDNA, one strand shown. Summed up:
as §1

In a further experiment the target is T4, ETV2 (Homo sapiens, UniProt O00321 1-342).
T4 sequence: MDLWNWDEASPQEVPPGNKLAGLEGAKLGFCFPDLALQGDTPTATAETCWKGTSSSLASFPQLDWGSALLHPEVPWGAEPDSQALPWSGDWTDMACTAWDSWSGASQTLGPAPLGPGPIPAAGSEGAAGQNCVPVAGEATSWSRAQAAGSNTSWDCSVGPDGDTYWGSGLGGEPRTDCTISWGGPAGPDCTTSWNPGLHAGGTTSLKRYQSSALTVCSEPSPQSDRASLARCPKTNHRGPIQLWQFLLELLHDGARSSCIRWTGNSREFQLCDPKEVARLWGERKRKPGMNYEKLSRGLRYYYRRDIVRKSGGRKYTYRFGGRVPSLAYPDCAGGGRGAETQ
Particulars: protein: recombinant; tags: N-terminal GST; dsDNA, one strand shown. Summed up:
as §1

A further experiment has as its target T5, ELF3 (Homo sapiens, UniProt P78545 1-371).
T5 sequence: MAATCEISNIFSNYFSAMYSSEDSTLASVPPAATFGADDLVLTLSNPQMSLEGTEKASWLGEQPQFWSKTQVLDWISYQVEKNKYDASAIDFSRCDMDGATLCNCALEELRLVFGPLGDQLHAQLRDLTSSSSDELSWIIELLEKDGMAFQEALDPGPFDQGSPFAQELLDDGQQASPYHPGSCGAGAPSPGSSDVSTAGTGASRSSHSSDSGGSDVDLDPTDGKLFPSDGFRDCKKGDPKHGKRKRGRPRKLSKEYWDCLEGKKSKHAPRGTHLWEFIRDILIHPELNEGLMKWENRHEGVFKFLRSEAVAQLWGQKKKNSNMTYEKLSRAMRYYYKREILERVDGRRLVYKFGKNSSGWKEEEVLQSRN
To be noted: protein: recombinant; tags: N-terminal GST; dsDNA, one strand shown. The gist of the method: as §1

The next experiment deals with CRX (Homo sapiens, UniProt O43186 1-299). Particulars: protein: recombinant; tags: N-terminal GST; dsDNA, one strand shown. Summed up:
as §1

Another experiment concerns the target ETV1 (Homo sapiens, UniProt P50549 1-477). To be noted: protein: recombinant; tags: N-terminal GST; dsDNA, one strand shown. Summed up: as §1
Another experiment deals with T6, ERF (Homo sapiens, UniProt P50548 1-548).
T6 sequence: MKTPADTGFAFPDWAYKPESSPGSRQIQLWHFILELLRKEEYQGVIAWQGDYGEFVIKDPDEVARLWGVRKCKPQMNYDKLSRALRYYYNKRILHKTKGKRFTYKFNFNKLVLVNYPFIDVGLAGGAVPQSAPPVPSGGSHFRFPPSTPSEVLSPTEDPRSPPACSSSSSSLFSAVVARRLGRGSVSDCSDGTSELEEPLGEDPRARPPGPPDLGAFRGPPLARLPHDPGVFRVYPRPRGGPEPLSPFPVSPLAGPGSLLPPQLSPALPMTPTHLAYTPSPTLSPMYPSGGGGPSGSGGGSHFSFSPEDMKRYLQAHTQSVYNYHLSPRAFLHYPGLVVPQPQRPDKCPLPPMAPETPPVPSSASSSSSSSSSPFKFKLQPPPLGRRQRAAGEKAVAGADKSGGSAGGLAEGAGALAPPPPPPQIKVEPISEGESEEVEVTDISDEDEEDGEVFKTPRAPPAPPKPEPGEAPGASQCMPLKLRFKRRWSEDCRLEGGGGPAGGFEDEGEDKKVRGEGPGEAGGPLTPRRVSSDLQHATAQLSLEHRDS
To be noted: protein: recombinant; tags: N-terminal GST; dsDNA, one strand shown. The gist of the method:
as §1

The next experiment has as its target T7, ETV3L (Homo sapiens, UniProt Q6ZN32 1-361).
T7 sequence: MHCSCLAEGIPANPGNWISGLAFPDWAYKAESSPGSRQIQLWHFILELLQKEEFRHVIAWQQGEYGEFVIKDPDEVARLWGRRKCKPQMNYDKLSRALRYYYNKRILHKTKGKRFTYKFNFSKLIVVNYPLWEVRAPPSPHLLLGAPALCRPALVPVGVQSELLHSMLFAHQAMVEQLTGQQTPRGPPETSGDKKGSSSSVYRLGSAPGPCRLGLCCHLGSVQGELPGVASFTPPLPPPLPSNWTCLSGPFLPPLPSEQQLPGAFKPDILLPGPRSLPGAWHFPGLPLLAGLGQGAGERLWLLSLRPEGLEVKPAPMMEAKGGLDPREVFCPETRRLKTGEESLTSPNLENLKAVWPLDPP
To be noted: protein: recombinant; tags: N-terminal GST; dsDNA, one strand shown. The gist of the method: as §1

The target in another experiment is T8, ETS2 (Homo sapiens, UniProt P15036 1-469).
T8 sequence: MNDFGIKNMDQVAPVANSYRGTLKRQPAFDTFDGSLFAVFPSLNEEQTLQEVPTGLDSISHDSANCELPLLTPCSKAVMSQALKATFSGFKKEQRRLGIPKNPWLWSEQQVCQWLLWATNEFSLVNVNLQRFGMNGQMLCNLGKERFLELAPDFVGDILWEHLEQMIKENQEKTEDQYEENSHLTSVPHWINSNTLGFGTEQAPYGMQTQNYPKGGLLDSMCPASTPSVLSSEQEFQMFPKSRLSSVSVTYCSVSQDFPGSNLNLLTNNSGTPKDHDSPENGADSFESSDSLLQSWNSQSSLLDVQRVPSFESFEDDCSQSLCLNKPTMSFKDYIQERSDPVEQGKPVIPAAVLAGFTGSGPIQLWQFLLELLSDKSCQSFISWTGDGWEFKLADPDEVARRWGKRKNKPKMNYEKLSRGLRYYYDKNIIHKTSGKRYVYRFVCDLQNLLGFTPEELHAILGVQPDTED
To be noted: protein: recombinant; tags: N-terminal GST; dsDNA, one strand shown. Summed up:
as §1

In another experiment the target is T9, SPDEF (Homo sapiens, UniProt O95238 1-335).
T9 sequence: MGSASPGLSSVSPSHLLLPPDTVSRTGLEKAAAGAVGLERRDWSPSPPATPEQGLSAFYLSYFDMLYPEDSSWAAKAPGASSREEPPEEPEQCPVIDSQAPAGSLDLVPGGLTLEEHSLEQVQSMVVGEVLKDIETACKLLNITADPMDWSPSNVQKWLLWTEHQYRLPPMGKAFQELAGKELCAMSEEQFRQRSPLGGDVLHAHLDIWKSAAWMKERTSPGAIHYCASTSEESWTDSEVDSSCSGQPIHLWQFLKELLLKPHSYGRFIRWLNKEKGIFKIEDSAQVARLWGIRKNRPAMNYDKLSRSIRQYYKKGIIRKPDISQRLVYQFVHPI
To be noted: protein: recombinant; tags: N-terminal GST; dsDNA, one strand shown. Summed up:
as §1

The target of another experiment is T10, ETV7 (Homo sapiens, UniProt Q9Y603 1-341).
T10 sequence: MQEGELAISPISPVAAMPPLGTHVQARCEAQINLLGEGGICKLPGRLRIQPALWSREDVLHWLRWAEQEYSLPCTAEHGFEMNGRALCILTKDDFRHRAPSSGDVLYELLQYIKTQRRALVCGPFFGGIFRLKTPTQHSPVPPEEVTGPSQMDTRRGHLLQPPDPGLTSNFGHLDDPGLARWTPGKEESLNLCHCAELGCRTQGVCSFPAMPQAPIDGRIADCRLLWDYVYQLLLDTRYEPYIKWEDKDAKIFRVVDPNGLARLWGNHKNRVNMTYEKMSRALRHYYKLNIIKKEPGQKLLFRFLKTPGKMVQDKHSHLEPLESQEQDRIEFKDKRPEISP
Particulars: protein: recombinant; tags: N-terminal GST; dsDNA, one strand shown. The gist of the method:
as §1

The next experiment deals with T11, ELF5 (Homo sapiens, UniProt Q9UKW6-2 1-255).
T11 sequence: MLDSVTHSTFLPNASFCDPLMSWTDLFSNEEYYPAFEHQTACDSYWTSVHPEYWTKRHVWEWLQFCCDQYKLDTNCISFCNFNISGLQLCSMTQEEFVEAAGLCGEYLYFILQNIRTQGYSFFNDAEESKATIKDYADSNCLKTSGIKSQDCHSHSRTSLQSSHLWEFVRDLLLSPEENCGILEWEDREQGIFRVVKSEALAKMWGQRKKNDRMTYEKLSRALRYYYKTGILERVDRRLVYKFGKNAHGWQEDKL
To be noted: protein: recombinant; tags: N-terminal GST; dsDNA, one strand shown. The gist of the method: as §1

A further experiment addresses T12, ETV3 (Homo sapiens, UniProt P41162-2 1-143).
T12 sequence: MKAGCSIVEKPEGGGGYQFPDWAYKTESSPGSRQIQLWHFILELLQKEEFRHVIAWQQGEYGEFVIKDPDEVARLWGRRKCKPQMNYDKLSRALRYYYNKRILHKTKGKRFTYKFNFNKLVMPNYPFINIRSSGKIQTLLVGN
To be noted: protein: recombinant; tags: N-terminal GST; dsDNA, one strand shown. The gist of the method: as §1

For the next experiment, the target named is ETV6 (Homo sapiens, UniProt P41212 1-452). To be noted: protein: recombinant; tags: N-terminal GST; dsDNA, one strand shown. Summed up: as §1
Sequence of ETV6 (P41212 whole entry): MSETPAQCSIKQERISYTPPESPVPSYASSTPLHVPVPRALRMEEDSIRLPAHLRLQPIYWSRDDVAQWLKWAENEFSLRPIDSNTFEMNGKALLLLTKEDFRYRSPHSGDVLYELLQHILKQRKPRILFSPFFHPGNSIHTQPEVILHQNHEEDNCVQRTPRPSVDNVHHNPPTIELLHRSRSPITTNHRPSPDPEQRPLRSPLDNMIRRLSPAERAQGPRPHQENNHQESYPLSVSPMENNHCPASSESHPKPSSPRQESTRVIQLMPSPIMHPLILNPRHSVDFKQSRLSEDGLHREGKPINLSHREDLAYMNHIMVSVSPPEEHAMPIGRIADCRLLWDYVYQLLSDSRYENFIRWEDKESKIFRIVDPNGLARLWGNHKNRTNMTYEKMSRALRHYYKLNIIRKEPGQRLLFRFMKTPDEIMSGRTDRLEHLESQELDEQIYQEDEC

Sequence of ETV1 (P50549 whole entry): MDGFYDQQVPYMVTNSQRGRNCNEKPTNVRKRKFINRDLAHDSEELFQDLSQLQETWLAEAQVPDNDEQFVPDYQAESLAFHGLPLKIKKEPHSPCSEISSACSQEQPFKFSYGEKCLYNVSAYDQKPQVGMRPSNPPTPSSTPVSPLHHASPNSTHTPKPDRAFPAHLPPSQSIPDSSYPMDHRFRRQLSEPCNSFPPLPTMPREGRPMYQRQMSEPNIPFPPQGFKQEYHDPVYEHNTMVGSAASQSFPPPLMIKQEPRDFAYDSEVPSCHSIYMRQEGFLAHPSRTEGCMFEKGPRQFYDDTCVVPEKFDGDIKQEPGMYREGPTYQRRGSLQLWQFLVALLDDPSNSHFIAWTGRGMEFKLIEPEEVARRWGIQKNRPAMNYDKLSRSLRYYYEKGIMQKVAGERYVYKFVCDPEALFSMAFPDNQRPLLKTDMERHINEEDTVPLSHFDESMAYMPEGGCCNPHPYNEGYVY
Sequence of HSF1 (Q00613 whole entry): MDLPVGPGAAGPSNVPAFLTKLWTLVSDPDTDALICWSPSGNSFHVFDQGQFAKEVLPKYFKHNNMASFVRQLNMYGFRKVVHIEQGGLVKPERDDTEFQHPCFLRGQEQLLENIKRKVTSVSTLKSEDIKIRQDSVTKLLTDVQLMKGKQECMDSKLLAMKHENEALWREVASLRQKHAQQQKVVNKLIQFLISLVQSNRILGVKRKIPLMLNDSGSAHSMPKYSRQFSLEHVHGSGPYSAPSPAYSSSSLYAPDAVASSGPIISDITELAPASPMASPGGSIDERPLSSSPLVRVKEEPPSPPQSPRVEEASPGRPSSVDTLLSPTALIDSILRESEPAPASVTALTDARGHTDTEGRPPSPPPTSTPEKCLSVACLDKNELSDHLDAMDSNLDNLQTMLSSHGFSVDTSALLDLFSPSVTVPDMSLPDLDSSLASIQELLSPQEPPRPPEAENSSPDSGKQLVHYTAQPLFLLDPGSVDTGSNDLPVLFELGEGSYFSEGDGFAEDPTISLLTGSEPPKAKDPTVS
Sequence of ETV5 (P41161 whole entry): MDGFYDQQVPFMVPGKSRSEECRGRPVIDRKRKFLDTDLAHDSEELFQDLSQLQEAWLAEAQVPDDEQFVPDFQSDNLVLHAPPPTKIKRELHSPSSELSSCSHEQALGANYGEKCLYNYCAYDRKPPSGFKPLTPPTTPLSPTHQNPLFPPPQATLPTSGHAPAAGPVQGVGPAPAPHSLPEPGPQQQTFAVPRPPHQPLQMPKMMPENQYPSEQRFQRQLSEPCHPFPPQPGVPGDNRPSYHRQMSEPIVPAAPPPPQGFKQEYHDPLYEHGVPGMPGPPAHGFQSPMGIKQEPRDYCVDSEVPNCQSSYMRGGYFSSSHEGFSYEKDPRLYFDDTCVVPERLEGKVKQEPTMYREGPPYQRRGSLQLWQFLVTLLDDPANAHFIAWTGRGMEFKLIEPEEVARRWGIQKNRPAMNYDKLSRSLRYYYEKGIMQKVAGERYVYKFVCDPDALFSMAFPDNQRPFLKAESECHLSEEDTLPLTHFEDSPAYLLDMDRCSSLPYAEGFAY
Sequence of ELF4 (Q99607 whole entry): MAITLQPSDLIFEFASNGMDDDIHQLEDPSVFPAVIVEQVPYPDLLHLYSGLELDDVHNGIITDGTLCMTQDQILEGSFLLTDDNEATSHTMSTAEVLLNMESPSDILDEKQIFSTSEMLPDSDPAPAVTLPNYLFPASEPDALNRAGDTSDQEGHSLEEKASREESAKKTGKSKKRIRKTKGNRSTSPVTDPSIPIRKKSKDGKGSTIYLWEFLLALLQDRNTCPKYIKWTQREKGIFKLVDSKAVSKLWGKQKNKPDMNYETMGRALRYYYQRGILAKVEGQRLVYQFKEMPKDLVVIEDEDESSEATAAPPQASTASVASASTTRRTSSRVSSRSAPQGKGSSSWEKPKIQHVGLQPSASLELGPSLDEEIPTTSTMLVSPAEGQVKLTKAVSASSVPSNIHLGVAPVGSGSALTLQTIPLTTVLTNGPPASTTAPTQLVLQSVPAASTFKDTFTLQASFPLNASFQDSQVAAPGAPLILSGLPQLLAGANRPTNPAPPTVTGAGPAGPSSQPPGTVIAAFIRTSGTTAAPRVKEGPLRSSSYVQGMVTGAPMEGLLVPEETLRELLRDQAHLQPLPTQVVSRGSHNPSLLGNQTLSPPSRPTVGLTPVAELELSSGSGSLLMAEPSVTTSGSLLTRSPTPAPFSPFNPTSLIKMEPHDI
Sequence of CRX (O43186 whole entry): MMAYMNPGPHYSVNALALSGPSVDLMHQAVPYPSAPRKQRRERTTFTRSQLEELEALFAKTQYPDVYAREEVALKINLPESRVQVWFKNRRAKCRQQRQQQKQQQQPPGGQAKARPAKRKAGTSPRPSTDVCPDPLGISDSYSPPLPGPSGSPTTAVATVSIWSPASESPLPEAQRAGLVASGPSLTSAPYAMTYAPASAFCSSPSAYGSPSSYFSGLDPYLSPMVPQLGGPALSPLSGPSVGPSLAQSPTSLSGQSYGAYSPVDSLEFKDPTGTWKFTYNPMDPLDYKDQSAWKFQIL

AAGTCT: the binding signal was 1.07 fold enrichment (6-mer frequency, TF over GST control) in the experiment with FEV; 1.12 fold enrichment (6-mer frequency, TF over GST control) in the experiment with ETV5; 1.25 fold enrichment (6-mer frequency, TF over GST control) in the experiment with HSF1; 1.04 fold enrichment (6-mer frequency, TF over GST control) in the experiment with SPIC; 1.06 fold enrichment (6-mer frequency, TF over GST control) with ELF4; 1.13 fold enrichment (6-mer frequency, TF over GST control) with ELK4. The binding signal is 1.06 fold enrichment (6-mer frequency, TF over GST control) with ETV2; 1.13 fold enrichment (6-mer frequency, TF over GST control) in the experiment with ELF3; 1.28 fold enrichment (6-mer frequency, TF over GST control) with CRX; 1.09 fold enrichment (6-mer frequency, TF over GST control) with ETV1; 1.25 fold enrichment (6-mer frequency, TF over GST control) with ERF; 1.14 fold enrichment (6-mer frequency, TF over GST control) with ETV3L. For the same sequence, the binding signal is 1.21 fold enrichment (6-mer frequency, TF over GST control) in the experiment with ETS2; 1.13 fold enrichment (6-mer frequency, TF over GST control) in the experiment with SPDEF; 1.15 fold enrichment (6-mer frequency, TF over GST control) with ETV7; 1.23 fold enrichment (6-mer frequency, TF over GST control) with ELF5; 1.21 fold enrichment (6-mer frequency, TF over GST control) with ETV3; 1.14 fold enrichment (6-mer frequency, TF over GST control) in the experiment with ETV6.

The record behind these values is PMC7862700, “An all-to-all approach to the identification of sequence-specific readers for epigenetic DNA modifications on cytosine”.
